This is one part of a sample in which hits are shown more often than they occur.
nsP2pro primary – CHIKV nsP2 protease inhibition, primary qHTS; Q8JUX6; FRET peptide cleavage, nsP2pro, fluorescence 1 h; Potency, µM (series often up to 24.9 µM), without a hit: at the top dose activity change, negative = inhibition, actives largely listed as inhibitors; 1.1% of 31,000 active; AID 1964107; also: nearly all actives have a fitted effect of over 60% in size
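Recombinant nsP2pro (150 nM) was preincubated with compound 15 min at room temperature in 10 mM Tris-HCl pH 8.0, 0.01% Tween 20. Peptide 2 FRET substrate (2.5 uM) was then added and fluorescence read after 1 h. Seven-point series, up to 25 uM.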
nsP2 cell sec – inhibits CHIKV nsP2 protease in cells; shares compounds with nsP2pro primary; cell-based CHIKV nsP2 protease reporter assay; Potency, µM (doses to about 51.1 µM), inactives show at the top dose activity change, negative = inhibition, actives largely listed as inhibitors; 10% of 450 active; also: nearly all actives have a fitted effect of over 70% in size
Target sequence (Q8JUX6 220-798 limits assumed): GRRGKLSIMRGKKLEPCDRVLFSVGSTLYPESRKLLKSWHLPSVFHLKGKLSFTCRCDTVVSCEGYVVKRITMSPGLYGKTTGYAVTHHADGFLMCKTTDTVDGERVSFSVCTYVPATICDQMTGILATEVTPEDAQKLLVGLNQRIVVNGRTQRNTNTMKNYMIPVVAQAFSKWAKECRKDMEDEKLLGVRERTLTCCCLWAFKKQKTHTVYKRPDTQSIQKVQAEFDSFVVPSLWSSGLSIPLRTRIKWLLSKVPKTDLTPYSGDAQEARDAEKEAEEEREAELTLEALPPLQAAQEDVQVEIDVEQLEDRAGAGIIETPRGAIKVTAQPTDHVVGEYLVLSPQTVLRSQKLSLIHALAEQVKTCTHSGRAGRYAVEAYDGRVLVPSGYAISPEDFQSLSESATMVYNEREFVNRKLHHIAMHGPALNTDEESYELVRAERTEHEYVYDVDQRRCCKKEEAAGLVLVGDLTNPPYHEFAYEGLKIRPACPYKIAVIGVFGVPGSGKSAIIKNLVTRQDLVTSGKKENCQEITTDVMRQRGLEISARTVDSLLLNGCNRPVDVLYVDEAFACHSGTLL
NSP2 full ctr – selectivity test for CHIKV nsP2 protease inhibitors: full-length NSP2; shares compounds with nsP2pro primary; Full-length CHIKV NSP2 protease enzymatic counterscreen; Potency, µM (series often up to 50.7 µM), for the others: top-dose activity change, negative = inhibition, usual class: inhibitors; 39% of 410 active; AID 1964101; also: nearly all actives have a fitted effect of over 65% in size
Furin counter – selectivity counter-screen for CHIKV nsP2 protease inhibitors: human furin | 6% of 410 active | Recombinant human furin enzymatic counterscreen, fluorogenic substrate | shares compounds with nsP2pro primary | Potency, µM (titrated, usually from 50.6 µM), without a hit: at the highest dose activity change, negative = inhibition, actives largely listed as inhibitors
NS23 peptide cs – nsP2pro inhibition on native NS2/3 peptide substrate | shares compounds with nsP2pro primary | Purified CHIKV nsP2 protease, endogenous NS2/3 peptide cleavage | Potency, µM (titrated, usually from 51 µM), for the others: at the top dose activity change, negative = inhibition, most hits filed as inhibitors | 34% of 410 active; also: nearly all actives have a fitted effect of over 55% in size
Papain cs – selectivity counter-screen for CHIKV nsP2 protease inhibitors: papain; shares compounds with nsP2pro primary; Potency, µM (highest dose often 51 µM), for the others: at the highest dose activity change, negative = inhibition, usual class: inhibitors; AID 1964104; 5% of 410 active; purified papain protease activity, enzymatic inhibition
nsP2pro conf qHTS – CHIKV nsP2 protease inhibition, confirmatory qHTS | shares compounds with nsP2pro primary | CHIKV nsP2 protease enzymatic activity, qHTS | Potency, µM (titrated, usually from 25.5 µM), for inactives: at the highest dose activity change, negative = inhibition, hits mostly inhibitors | 43% of 410 active | AID 1964105; also: nearly all actives have a fitted effect of over 75% in size
HCV NS3 counter – inhibits HCV NS3/4A protease in an nsP2pro selectivity counterscreen; HCV NS3/4A protease biochemical counterscreen; AID 1964106; 20% of 410 active; Potency, µM (top dose mostly 50.9 µM), most hits filed as inhibitors; shares compounds with nsP2pro primary; also: nearly all actives have a fitted effect of over 55% in size
An asterisk follows results filed as active; i = inactive; ? = inconclusive; [ ] = dose if it differs, or a comment. Calls follow the shape of the full dose curve. % is scaled to controls: 0 for no effect and ±100 for the full control effect; potency is read from the fitted curve at half-maximal effect.

SMILES | nsP2pro primary | others
COc1ccc(S(=O)(=O)c2cc3cc(OC)ccc3oc2=O)cc1 | -19.9%
CC/C=C\CC1C(=O)CCC1CC(=O)OC (stereo not given) | -8.4%
Fc1cccc(-c2ccc(Nc3nc(-c4ccncc4)nc4ccccc34)cc2F)c1 | i
Cc1cc(C)nc(NC(=S)N2CCN(c3ccncc3)CC2)c1 | -3.3%
CCCCS(=O)(=O)Nc1ncnc(OCCOc2ncc(Br)cn2)c1-c1ccc(Br)cc1 | 0.9%
C=CCCOC(=O)N1C[C@@H](CO)[C@@H]2Oc3ccc(Cl)cc3[C@@H]21 | -1.4%
CC(=O)OC1CC(C)(C(=O)O)CC2C3=CC(=O)C4C5(C)CCC(OC6OC(C(=O)O)C(O)C(O)C6OC6OC(C(=O)O)C(O)C(O)C6O)C(C)(C)C5CCC4(C)C3(C)CCC12C (stereo not given) | 4.5%[5.1 µM]
Cc1nc(-c2cn(C3CCCN(C(=O)C(C)Oc4ccccc4)C3)nn2)no1 (stereo not given) | i
C[C@@H](N[C@H]1CCCC[C@@H]1NC(=O)c1ccc(Cl)cc1)c1cccc2ccccc12 | 3.5%
CC1CC2C3CCC4=CC(=O)C=CC4(C)C3(F)C(O)CC2(C)C1(O)C(=O)COC(=O)c1cccc(S(=O)(=O)O)c1 (stereo not given) | -0.4%
COc1ccc(-c2n[nH]c3c2CC(=O)N(c2ccccc2)C3)cn1 | -8.7%[39.2 µM]
Cc1ccc(S(=O)(=O)Nc2cnccc2C(=O)Nc2ccncc2)cc1 | i
O=S(=O)(O)c1ccccc1 | -0.8%
CCOc1ccc(CCNC(=O)c2cc3ccncc3n2Cc2cccc(C)n2)cc1OCC | i
O=C(O)[C@H]1OC(O)[C@H](O)[C@@H](O)[C@@H]1O (stereo not given in full) | -1.9%
Cc1cc(-c2cnc(Nc3ccc(F)cc3)c3c2CCO3)ccn1 | -23.2%[39.2 µM]
O=S(=O)(Nc1cccn2nc(C3CC3)nc12)c1cccnc1 | ? | nsP2 cell sec=-16.3%
O=C(/C=C/c1ccccc1Br)NCCc1nc2ccccc2[nH]1 | 3.4%
C=C1C(=O)O[C@@H]2C3C(=C(C)[C@@H](O)[C@@H](OC(=O)/C(=C/C)COC(C)=O)[C@@H]12)C(=O)[C@H]1O[C@@]31C (stereo not given in full) | 2.16µM* | nsP2 cell sec=?;NSP2 full ctr=7.11µM*;Furin counter=-2.3%[17.3 µM];NS23 peptide cs=3.18µM*;Papain cs=-6.3%[17.2 µM];nsP2pro conf qHTS=2.19µM*;HCV NS3 counter=i
CN(C)CCCNc1ccc(NC(=O)c2cccs2)cn1 | -7.2%
CCOC(=O)c1ccc(-n2cnc3cc(C(=O)N4CCCCC4)ccc32)cc1 | i
Nc1ccc(-c2ccc(NC(=O)c3cccs3)cn2)cc1 | 4.7%
Cc1ccnc(NC(=S)N[C@@H]2CCN(c3cccc(C(F)(F)F)c3)C2)c1 | i
CCN(Cc1sccc1C)c1ncnc2ccc(-c3ccc4c(c3)OCO4)cc12 | i
O=C(CCCc1ccccc1)Nc1ccc(OC2CCNCC2)nc1 | -22.0%
O=C1Nc2ccccc2CN(Cc2ccccc2)C12CCNC2 (stereo not given) | ? | nsP2 cell sec=43.4%
C=C(C)C(=O)O[C@H]1[C@H]2C(=C)C(=O)O[C@@H]2/C=C(\CO)CC/C=C(/C=O)[C@@H]1O | -12.1%
O=c1n(-c2ccc(C(F)(F)F)cc2)nc2n1CCN([S+](=O)([O-])c1ccccc1)C2 | 3.4%
Cc1cc(N[S+](=O)([O-])c2ccc(NC(=O)Cc3nc4ccc(Cl)cc4[nH]3)cc2)no1 | i
O=S(=O)(Nc1nccs1)c1ccc(NCc2cccc(Cl)c2Cl)cc1 | 1.5%
